KB-V1 cytotox: qHTS assay for MDR1-selective chemotherapeutics: Primary screen using the drug-selected MDR subline cells KB-V1. KB-V1 MDR cells viability, CellTiter-Glo, 72 h. Potency, µM (series often up to 46.1 µM), most hits filed as cytotoxic. actives 3.4% (n = 400,000). AID 1347076, 2019; also: nearly all actives have a fitted effect of over 60% in size
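Readout: CellTiter-Glo luminescence, 10 min after addition. Cells: KB-V1 MDR subline, 72 h at 37 degrees C with compound. Analysis: corrected, normalized data fitted to concentration-effect curves.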
MCF10A rerep: A quantitative high throughput screen for small molecules that induce DNA re-replication in MCF 10a normal breast cells; MCF 10A DNA re-replication, Hoechst nuclear intensity, 48 h; Potency, µM (doses to about 46.1 µM), actives largely listed as activators; actives 2.9% (n = 350,000); AID 624296, 2012; also: nearly all actives have a fitted effect of over 50% in size
PINK1 modulator: A Quantitative High throughput Screen to Identify Chemical Modulators of PINK1 Expression; PINK1 immunofluorescence, high-content cytometry, 24 h; Potency, µM (titrated, usually from 76.6 µM), most hits filed as activators; actives 0.2% (n = 410,000); AID 624263, 2012; active = well fitted activation curve with a large enough effect; inconclusive = small, poorly fitted or top-dose-only effect; cell line not stated here; also: nearly all actives have a fitted effect of over 65% in size
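Measures PINK1 amount and localization on or inside mitochondria by immunofluorescence. Stable cells get compounds at 5 concentrations for 24 hours before fixation and staining; CCCP controls included.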
KB-3-1 cytotox: qHTS assay for MDR1-selective chemotherapeutics: Primary screen using the parental adenocarcinoma cell KB-3-1; KB-3-1 viability, CellTiter-Glo ATP luminescence, 72 h; Potency, µM (doses to about 46.1 µM), most hits filed as cytotoxic; actives 1.4% (n = 400,000); AID 1347075, 2019; also: nearly all actives have a fitted effect of over 60% in size
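Cytotoxicity in the drug-sensitive parental line KB-3-1 was scored as loss of CellTiter-Glo luminescence following 72 h incubation with compound. Values come from curve fitting of normalized concentration-response data.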
SW480 rereplic: A quantitative high throughput screen for small molecules that induce DNA re-replication in SW480 colon adenocarcinoma cells. SW480 DNA re-replication, Hoechst DNA content imaging, 48 h. AID 624297, 2012. Potency, µM (doses to about 46.1 µM), most hits filed as activators. actives 1.8% (n = 340,000); also: nearly all actives have a fitted effect of over 55% in size
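DNA re-replication was detected as more nuclei of elevated Hoechst intensity after 48 hr exposure to compound (23 nL pinned per well of 250 cells).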
TSG101-PTAP inh: qHTS Assay for Iinhibitors of HIV-1 Budding by Blocking the Interaction of PTAP/TSG101; Potency, µM (top dose mostly 115 µM), hits mostly inhibitors; 340,000 tested, under 10 active; Tumor susceptibility gene 101 protein (Homo sapiens), Q99816; AID 493005, 2010; Fluorescence polarization, FITC-PTAP peptide / Tsg101 binding; active = well fitted inhibition curve with a large enough effect in the main read-out, with a control signal flat, not every such curve was filed as active; inconclusive = small, poorly fitted or top-dose-only effect, or effect the other way, or a change in a side signal; inactive = no such curve, though single readings can be large or run the other way
Target sequence (Q99816 whole entry, looked up): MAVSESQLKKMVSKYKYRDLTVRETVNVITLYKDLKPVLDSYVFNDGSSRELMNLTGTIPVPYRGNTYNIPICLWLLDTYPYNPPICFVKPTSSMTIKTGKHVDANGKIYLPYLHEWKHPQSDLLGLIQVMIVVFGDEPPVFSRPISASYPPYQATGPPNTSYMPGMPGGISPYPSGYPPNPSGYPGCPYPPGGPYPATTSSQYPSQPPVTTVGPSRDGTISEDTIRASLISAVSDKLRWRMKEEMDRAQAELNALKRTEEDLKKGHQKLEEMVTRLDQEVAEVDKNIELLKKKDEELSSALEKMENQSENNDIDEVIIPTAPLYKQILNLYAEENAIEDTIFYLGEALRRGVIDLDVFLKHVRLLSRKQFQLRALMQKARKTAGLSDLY
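Compounds were pin-transferred onto Tsg101 binding domain (10 uM final) in HEPES pH 7.5 buffer, then FITC-PTAP peptide was added at 50 nM final. After 20 min at RT, polarization reported peptide displacement across a qHTS concentration series.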
Numbers stand for hits; . = inactive; ? = inconclusive; / = no result given; ! = not confirmed by another sample; [ ] = remark or other dose. Hits are enriched below; roughly 6.8% of the tested compounds scored in any of these assays. Unless noted, calls follow the shape of the dose curve; as a rule, active = well fitted curve in the direction sought with a large enough effect; inconclusive = small, poorly fitted or top-dose-only effect, or another doubt; inactive = no such curve, though single readings can be large; an effect the other way counts as inactive or inconclusive.

SMILES	KB-V1 cytotox	MCF10A rerep	PINK1 modulator	KB-3-1 cytotox	SW480 rereplic	TSG101-PTAP inh
CCN(CC)C1=N/C(=C\c2ccc(OC)cc2)C(=O)N1c1ccccc1	8.2µM	18.4µM	.	.	16.4µM	.
CCOc1ccc(CNC(=O)c2cccn2-c2nnc(N3CCCCC3)s2)cc1OC	.	/	.	.	/	/
COc1cc(CN2CC(=O)N(c3ccc(C)cc3)C2=S)cc(OC)c1OC	10µM	.	.	?	.	.
CCN(CC)c1ccc(/C=C(/C#N)C(=O)NCc2ccccc2)o1	.	?	32µM	.	.	?
Cc1c(C(=O)NCC2(N3CCOCC3)CCCCCC2)cnn1-c1nccc(-c2ccccc2F)n1	/	/	.	/	/	/
COc1cc(OC)cc(-c2c(-c3ccc(F)cc3)c3cc(-c4ccc5[nH]ccc5c4)ccc3n2C)c1	21µM	.	.	.	?	.
O=C(CCl)Nc1cn(-c2ccccc2)nc1-c1ccccc1	21µM	?	.	?	.	.
O=C(CSc1nc(O)c(C/C=C/c2ccccc2)c(=O)[nH]1)Nc1cccc(F)c1	.	/	.	.	/	/
CCOC(=O)c1c(C)c(C(=O)Nc2cc(OC)ccc2OC)c(C)n1CC	.	?	.	.	?	.
CCOc1ccc(C(O)(CCC(C)C)C(CN2CCOCC2)c2ccccc2)cc1 (stereo not drawn)	?	?	?	.	23.1µM	.
Nc1nc(NCC2CCCO2)nc(Nc2ccccc2)c1[N+](=O)[O-] (stereo not drawn)	10µM	.	.	.	.	.
Cc1ccc(C(=O)N2c3ccccc3N(Cc3ccccc3)C(=O)C2(C)C)cc1	6.51µM	.	/	.	?	.
Cc1ccc(S(=O)(=O)NCCCNC(=O)c2ccccc2)cc1	18µM	.	.	.	.	.
CCN1CCN(Cc2nc3cc(NC(=O)c4cc(OC)c(OC)c(OC)c4)ccc3n2CC)CC1	?	/	.	.	/	/
COc1ccc2c(CNC3CCCCCC3)c(C(=O)O)n(Cc3ccc(C)cc3)c2c1	.	/	.	.	/	/
Cc1ccccc1OCC(=O)N/N=C/c1ccc(Sc2nc3ccccc3s2)o1	?	.	.	?	.	.
C#CCn1cc[n+](CC(=O)N(C)C)c1	.	.	.	.	.	.
COc1ccccc1NC(=O)N1CCN(c2nnc(C)c3c(C)n(-c4ccccc4)nc23)CC1	.	/	.	.	/	/
Cc1ccc(C(=O)Nn2c(N)c(S(=O)(=O)c3ccc(C)cc3)c3nc4ccccc4nc32)cc1	.	?	.	?	?	.
O=C(O)CN1C(=O)/C(=C/c2ccc(N3CCCCC3)o2)SC1=S	.	.	.	.	.	.
CCCCOC(=O)CSc1nnc(-c2ccccc2)o1	.	/	.	.	/	/
Cc1ccc(-n2nnnc2SCc2nc3sc(C)c(C)c3c(=O)[nH]2)cc1	18.4µM	.	?	.	.	.
CCN1CCN(c2cc(C(C)(C)C)nc3c(-c4ccccc4)c(C)nn23)CC1	.	?	.	.	6.51µM	.
CN1CCc2c(C#N)c(N3CCCCC3)nc(NCc3ccccc3)c2C1	?	18µM	.	?	?	.
Cc1ccc(-n2nnnc2-c2cnc3cc4c(cc3c2C)OCO4)cc1	23µM	.	.	.	.	.
SMILES	KB-V1 cytotox	MCF10A rerep	PINK1 modulator	KB-3-1 cytotox	SW480 rereplic	TSG101-PTAP inh
COC(=O)c1ccc(NC(=O)Nc2ccc(F)c(Cl)c2)cc1	18µM	?	.	.	.	.
CC(O)(CS(=O)(=O)Cc1ccccc1)C(=O)Nc1ccc(C(F)(F)F)cc1 (stereo not drawn)	20.6µM	.	.	.	.	.
O=C(N/N=C/c1ccccn1)c1cc(Br)ccc1O	.	?	.	.	4.1µM	.
Cc1cnc(CNc2cc(-c3ccccc3C)ncn2)cn1	/	/	.	/	/	/
Cc1cc(C)c2c(N)c(-c3nc4ccccc4[nH]3)sc2n1	.	?	.	.	.[9.22 µM]	.
COc1ccc(C2C(C(=O)Nc3ccccc3OC)=C(C)Nc3c(C(=O)Nc4ccccc4)cnn32)c(OC)c1 (stereo not drawn)	/	/	.	/	/	/
Cc1nc(SC(C(N)=O)c2ccccc2)c(C#N)c(C)c1C (stereo not drawn)	.	.	.	.	.[9.22 µM]	.
Cc1cc(C)c2c(N)c(C(=O)Nc3cccc(C)c3C)sc2n1	6.5µM	16µM	?	?	12µM	.
CC(C)c1ccc2[nH]c3c(c2c1)CCCC3=O	13µM	.	.	.	.	.
COc1cc(NC(=O)c2ccccc2-c2ccccc2)cc(OC)c1	11.6µM	.	.	.	.	.
CCOC(=O)C1=C(C)N(c2ccc(C)cc2)C(=O)/C1=C\c1cccs1	?	.	.	.	.	.
C#CCNC(=O)C1=C[C@H](C(C)(C)C)C[C@H](OCc2ccc(CO)cc2)O1	.	18µM	.	.	.	.
CC(=O)Nc1ccc(S(=O)(=O)NC2=C(N3CCN(c4ccc(F)cc4)CC3)C(=O)c3ccccc3C2=O)cc1	?	16µM	.	.	16µM	.
CCCC(=O)NC(c1ccccc1Cl)c1ccc2cccnc2c1O (stereo not drawn)	?	?	.	?	?	.
COc1cccc(CN2CCN(Cc3cc4ccccc4[nH]3)CC2CCO)c1 (stereo not drawn)	?	?	.	.	.	.
COc1ccc(S(=O)(=O)NCC2CCCN(Cc3ccc(OC)cc3F)C2)cc1 (stereo not drawn)	.	.	.	.	?	.
Cc1cc(NC(=O)c2ccc(F)cc2F)n(-c2nc3ccccc3[nH]2)n1	.	?	?	.	.	.
COCCn1c(C)cc(/C=C(\C#N)C(=O)OC(C)C(=O)Nc2ccc(NC(C)=O)cc2)c1C (stereo not drawn)	.	?	?	.	18µM	.
COc1ccc(-c2nn(-c3cccc(F)c3)c3c2cnc2cc(OC)c(OC)cc23)cc1	.	/	.	.	/	/
CCCCNC(=O)C(=O)Nc1ccc2c(c1)N(S(=O)(=O)c1cccs1)CCC2	2.31µM	/	.	2.06µM	/	/
O=C(CN(c1cccc(C(F)(F)F)c1)S(=O)(=O)c1ccc(Cl)c([N+](=O)[O-])c1)NCc1ccccc1Cl	.	4.6µM	.	.	?	.
CCOc1cc(S(=O)(=O)N2CCCCC2)ccc1F	.	.	.	.	.	.
O=C(CSc1nnc2[nH]c(=O)cc(-c3ccccc3)n12)Nc1cc(C(F)(F)F)ccc1Cl	/	/	.	/	/	/

Bioassay records: PubChem BioAssay, National Center for Advancing Translational Sciences (NCATS)
